Source: PubChem BioAssay (Tox21)
Inconclusive results are not listed. Where a call stands in place of a potency, no number is given. Active and inactive are the calls of the source. The call rests on the fitted dose curve; in most records, active means well fitted activation curve with a large enough effect in the repeat runs; inconclusive means weak or mixed curves; inactive means no such curve, though single readings can be large or run the other way.

The compounds below were run against Nuclear receptor subfamily 1 group I member 3 (Homo sapiens) (UniProt Q14994) (assay: qHTS assay to identify small molecule agonists of the constitutive androstane receptor (CAR) signaling pathway (AID 1224839; further: nearly all actives have a fitted effect of over 15% in size;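 on activation: HepG2 cells stably carrying human CAR and a CYP2B6 luciferase reporter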)). Conditions: HepG2 hCAR CYP2B6-luciferase, agonist mode, 24 h; series mostly up to 92.4 µM.
Text: National Center for Advancing Translational Sciences [NCATS] NIH Chemical Genomics Center [NCGC] U.S. Environmental Protection Agency [EPA] National Institutes of Environmental Health Sciences [NIEHS] National Toxicology Program [NTP] Assay overview: The constitutive androstane receptor (CAR) is a nuclear receptor which regulates multiple drug metabolizing enzymes (DMEs) and transporters. Activating CAR will generally increase the transcription and subsequent translation of CYP2B6 and CYP3A4. These two DMEs represent about 50% of the drug metabolizing potential in the body. […] Recently, there have also been studies performed indicating CARs role in energy metabolism and cancer therapy. Therefore, inducing CARs activity could have a potential effect on diabetes and cancer. Identifying environmental toxins and compounds which modulate CAR, through the use of the Tox21 10K compound collection, will be an important step in determining the toxicity and potential therapeutic effects these factors will have on the human body.
Assay Protocol Summary: A double-stable (hCAR and CYP2B6-2.2kb) transfected cell line, derived from human hepatoma (HepG2) cells, was utilized for the duration of the quantitative high-throughput screens. The HepG2-CYP2B6-hCAR cells suspended in DMEM culture medium supplemented with 10% FBS, 5 ug/mL blasticidin, 0.5 mg/mL geneticin, 100 U/mL penicillin and 100 ug/mL streptomycin were dispensed at 2500 cells/4 uL/well in 1536-well white solid bottom plates using a Multidrop Combi. After the assay plates were incubated at 37 C/5% CO2 for 4 hrs, 23 nL of compounds at 15 concentrations (from 5-48 columns) or positive control (from 1 to 4 columns) were transferred to the assay plates using a Pintool station. One uL of PK11195, was added using a Flying Reagent Dispenser to generate a final concentration of 0.75 uM PK11195 inside each well. After a 24 hr incubation period at 37 C/5% CO2, four uL of ONE-Glo reagent was added into the assay plates using a Flying Reagent Dispenser. After a 30 min incubation period at room temperature, the luminescence intensity in the assay plates was measured using a ViewLux plate reader.
Potency means the concentration at half of the fitted maximal effect.

Sequence of Nuclear receptor subfamily 1 group I member 3 (Homo sapiens) (Q14994 whole entry, looked up): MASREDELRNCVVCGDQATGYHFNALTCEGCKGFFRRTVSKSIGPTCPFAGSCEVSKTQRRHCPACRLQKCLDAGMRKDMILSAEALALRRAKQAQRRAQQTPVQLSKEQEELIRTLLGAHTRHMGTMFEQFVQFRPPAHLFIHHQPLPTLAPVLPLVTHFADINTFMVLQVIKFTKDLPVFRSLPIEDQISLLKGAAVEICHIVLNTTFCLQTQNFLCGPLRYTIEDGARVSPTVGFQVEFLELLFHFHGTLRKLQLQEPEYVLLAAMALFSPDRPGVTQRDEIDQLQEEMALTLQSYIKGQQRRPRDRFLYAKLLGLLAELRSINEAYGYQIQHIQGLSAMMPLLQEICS

| SMILES | Potency |
| --- | --- |
| O=[N+]([O-])c1cc(C(F)(F)F)cc([N+](=O)[O-])c1Cl | inactive |
| C[C@]12CC[C@H]3[C@@H](CCC4=CC(=O)CC[C@@H]43)[C@@H]1CC[C@@H]2OC(=O)CCC1CCCCC1 | inactive |
| COC(=O)C(Cl)C(=O)OC | inactive |
| CC(=O)CCC(C)=O | inactive |
| CCCCCCCCOC(=O)c1ccc(C(=O)OCCCCCCCC)c(C(=O)OCCCCCCCC)c1 | inactive |
| Cn1cc[n+](C)c1 (tested in a mixture with another compound) | inactive |
| Nc1ccc([N+](=O)[O-])cc1[N+](=O)[O-] | inactive |
| CC(C)=CCOc1c2occc2cc2ccc(=O)oc12 | 10.6 µM (active) |
| CCC(Br)(CC)C(=O)NC(N)=O | inactive |
| ClP(Cl)(Cl)(Cl)Cl | inactive |
| ClCCCCBr | inactive |
| C=CC(=O)OC(C)(C)C | inactive |
| CN1C[C@H](CNC(=O)OCc2ccccc2)C[C@@H]2c3cccc4c3c(cn4C)C[C@H]21 | inactive |
| Clc1ccc(C2(Cn3cncn3)CC(Br)CO2)c(Cl)c1 (stereo not given) | 60.8 µM (active) |
| CCCCCCCCCCOC(=O)c1ccccc1C(=O)OCCCCCCCCCC | inactive |
| CCCCN(N=O)C(=N)N[N+](=O)[O-] | inactive |
| CNC(C)Cc1ccccc1OC (stereo not given) | inactive |
| O=S1(=O)OC(c2cc(Br)c(O)c(Br)c2)(c2cc(Br)c(O)c(Br)c2)c2ccccc21 | inactive |
| C/C(=C\c1ccccc1)[N+](=O)[O-] | inactive |
| Oc1ccc(Cl)c(Cl)c1Cl | inactive |

| SMILES | Potency |
| --- | --- |
| CC[C@H]1C[C@H]2[C@@H]3CCC4=CC(=O)CC[C@@H]4[C@H]3CC[C@]2(C)[C@H]1O | inactive |
| CCCCCC[N+](=O)[O-] | inactive |
| CCCCc1c(C)nc(NCC)nc1OS(=O)(=O)N(C)C | 21.7 µM (active) |
| C=COC(C)=O | inactive |
| CC/C(=N\OC/C=C/Cl)C1=C(O)CC(C2CCOCC2)CC1=O (stereo not given) | inactive |
| Clc1cccc2ccccc12 | inactive |
| CC(=O)c1cc2c(cc1C)C(C)(C)C(C)CC2(C)C (stereo not given) | 24.3 µM (active) |
| O=C(CBr)Nc1ccc(Cl)cc1C(=O)c1ccccc1F | 26.6 µM (active) |
| C/C=C/C=O | inactive |
| CCC(Cl)CCl (stereo not given) | inactive |
| c1ccc(CN2CCNCC2)cc1 | inactive |
| C=CC(=O)OCCCCO | inactive |
| O=NN1CCNCC1 | inactive |
| OCCCBr | inactive |
| CS/C(C)=N/OC(=O)N(C)SN(C)C(=O)O/N=C(\C)SC | inactive |
| CCOP(=O)(OCC)Oc1ccc([N+](=O)[O-])cc1 | inactive |
| CC(C)N(CCC(C(N)=O)(c1ccccc1)c1ccccn1)C(C)C (stereo not given) | inactive |
| ClCc1ccccc1 | inactive |
| Cc1ccc(-c2c(Cl)nc(C#N)n2S(=O)(=O)N(C)C)cc1 | inactive |
| O=C(O)C1(c2ccc3c(c2)OC[C@H](Cc2ccc(-c4ccccc4)cc2)[C@H]3O)CCCC1 | inactive |
